The values that follow come from the supplement of paper PMC6411743.

± gives the standard deviation of the averaged measurements. About 5,400 targets were measured; listed, in parts, are those with the largest changes and a random draw of the rest.

Compound in the assay: Nc1nc2c(ncn2[C@@H]2O[C@H](COP(=O)(O)OP(=O)(O)OP(=O)(O)O)[C@@H](O)[C@H]2O)c(=O)[nH]1 [guanosine triphosphate]
Briefly: NP40-soluble protein abundance relative to vehicle (solubility fold change) (ratio); higher = more soluble protein in presence of GTP. The protocol:
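Solubility proteome profiling in Jurkat crude lysate. Lysate was treated with Mg-GTP (0.1-10 mM) for 10 min at room temperature and 3 min at 37 °C, then solubilised with 0.8% NP40 and benzonase, followed by ultracentrifugation. Proteins were quantified by TMT10 LC-MS/MS; the value is the NP40-soluble abundance relative to the NP40-processed vehicle, from 3 independent experiments.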

UniProt Q6ZNB6, sequence (Q6ZNB6 whole entry): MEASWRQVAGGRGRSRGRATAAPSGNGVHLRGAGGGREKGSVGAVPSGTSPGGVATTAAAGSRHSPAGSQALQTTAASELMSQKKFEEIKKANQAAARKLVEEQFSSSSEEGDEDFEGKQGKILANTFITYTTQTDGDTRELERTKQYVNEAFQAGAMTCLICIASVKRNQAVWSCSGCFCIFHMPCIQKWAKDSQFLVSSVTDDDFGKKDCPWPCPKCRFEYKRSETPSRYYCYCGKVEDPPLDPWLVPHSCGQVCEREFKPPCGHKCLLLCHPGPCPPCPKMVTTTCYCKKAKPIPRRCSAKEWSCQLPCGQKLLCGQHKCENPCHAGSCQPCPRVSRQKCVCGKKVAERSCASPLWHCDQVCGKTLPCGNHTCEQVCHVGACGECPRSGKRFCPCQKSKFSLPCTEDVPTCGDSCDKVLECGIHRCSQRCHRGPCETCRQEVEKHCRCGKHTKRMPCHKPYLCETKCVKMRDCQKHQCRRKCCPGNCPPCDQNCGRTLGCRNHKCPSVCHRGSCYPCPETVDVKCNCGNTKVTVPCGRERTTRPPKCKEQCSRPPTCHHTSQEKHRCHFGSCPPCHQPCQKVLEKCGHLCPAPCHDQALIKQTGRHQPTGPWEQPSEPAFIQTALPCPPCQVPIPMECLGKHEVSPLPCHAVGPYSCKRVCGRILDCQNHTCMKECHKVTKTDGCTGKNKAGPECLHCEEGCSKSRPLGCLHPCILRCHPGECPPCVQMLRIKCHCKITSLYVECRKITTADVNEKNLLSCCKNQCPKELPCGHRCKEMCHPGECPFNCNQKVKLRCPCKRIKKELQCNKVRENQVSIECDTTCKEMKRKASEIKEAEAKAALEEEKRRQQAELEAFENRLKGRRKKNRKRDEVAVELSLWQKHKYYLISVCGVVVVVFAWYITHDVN
UniProt Q12788, sequence (Q12788 whole entry): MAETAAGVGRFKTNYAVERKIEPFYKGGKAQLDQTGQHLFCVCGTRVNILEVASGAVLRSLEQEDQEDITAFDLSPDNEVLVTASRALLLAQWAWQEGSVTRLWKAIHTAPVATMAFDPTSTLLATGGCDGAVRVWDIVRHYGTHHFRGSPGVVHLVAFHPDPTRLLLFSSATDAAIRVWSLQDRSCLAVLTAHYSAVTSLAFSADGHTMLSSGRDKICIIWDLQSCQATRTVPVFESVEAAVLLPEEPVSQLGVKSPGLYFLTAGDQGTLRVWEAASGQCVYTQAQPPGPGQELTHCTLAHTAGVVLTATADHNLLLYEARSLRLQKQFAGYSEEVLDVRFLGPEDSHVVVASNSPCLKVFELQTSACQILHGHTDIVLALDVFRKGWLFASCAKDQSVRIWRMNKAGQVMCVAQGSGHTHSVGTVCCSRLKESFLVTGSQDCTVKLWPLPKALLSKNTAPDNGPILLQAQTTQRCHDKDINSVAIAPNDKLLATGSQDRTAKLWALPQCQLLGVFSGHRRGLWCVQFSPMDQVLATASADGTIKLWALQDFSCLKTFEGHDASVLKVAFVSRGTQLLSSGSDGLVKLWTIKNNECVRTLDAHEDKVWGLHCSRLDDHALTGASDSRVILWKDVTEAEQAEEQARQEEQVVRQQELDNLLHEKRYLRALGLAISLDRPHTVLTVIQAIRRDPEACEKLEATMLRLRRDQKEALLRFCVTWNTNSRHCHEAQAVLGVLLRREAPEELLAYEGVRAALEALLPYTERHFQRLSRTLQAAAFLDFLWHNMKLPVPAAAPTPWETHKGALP
UniProt P55072, sequence (P55072 whole entry, looked up): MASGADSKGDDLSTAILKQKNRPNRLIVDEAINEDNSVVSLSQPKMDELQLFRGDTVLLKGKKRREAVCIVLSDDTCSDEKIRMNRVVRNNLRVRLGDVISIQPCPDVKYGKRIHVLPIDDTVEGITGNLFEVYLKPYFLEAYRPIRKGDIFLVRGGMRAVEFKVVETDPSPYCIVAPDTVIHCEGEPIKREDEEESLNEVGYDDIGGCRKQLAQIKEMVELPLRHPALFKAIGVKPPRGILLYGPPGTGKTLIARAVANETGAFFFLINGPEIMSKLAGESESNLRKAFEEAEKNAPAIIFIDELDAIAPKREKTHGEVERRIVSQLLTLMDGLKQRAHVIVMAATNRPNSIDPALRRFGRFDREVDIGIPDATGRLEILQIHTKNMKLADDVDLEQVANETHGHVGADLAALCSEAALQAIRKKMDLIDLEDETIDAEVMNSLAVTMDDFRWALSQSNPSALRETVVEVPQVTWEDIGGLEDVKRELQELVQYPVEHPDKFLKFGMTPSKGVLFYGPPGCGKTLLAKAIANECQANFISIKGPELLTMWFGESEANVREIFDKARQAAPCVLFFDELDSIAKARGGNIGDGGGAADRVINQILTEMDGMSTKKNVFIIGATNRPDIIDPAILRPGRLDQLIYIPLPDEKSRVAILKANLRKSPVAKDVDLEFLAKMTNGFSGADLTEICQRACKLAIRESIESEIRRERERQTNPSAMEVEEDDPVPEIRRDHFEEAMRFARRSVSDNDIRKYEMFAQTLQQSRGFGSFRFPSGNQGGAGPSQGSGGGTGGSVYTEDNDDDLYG
UniProt Q8N3C0, sequence (Q8N3C0 whole entry): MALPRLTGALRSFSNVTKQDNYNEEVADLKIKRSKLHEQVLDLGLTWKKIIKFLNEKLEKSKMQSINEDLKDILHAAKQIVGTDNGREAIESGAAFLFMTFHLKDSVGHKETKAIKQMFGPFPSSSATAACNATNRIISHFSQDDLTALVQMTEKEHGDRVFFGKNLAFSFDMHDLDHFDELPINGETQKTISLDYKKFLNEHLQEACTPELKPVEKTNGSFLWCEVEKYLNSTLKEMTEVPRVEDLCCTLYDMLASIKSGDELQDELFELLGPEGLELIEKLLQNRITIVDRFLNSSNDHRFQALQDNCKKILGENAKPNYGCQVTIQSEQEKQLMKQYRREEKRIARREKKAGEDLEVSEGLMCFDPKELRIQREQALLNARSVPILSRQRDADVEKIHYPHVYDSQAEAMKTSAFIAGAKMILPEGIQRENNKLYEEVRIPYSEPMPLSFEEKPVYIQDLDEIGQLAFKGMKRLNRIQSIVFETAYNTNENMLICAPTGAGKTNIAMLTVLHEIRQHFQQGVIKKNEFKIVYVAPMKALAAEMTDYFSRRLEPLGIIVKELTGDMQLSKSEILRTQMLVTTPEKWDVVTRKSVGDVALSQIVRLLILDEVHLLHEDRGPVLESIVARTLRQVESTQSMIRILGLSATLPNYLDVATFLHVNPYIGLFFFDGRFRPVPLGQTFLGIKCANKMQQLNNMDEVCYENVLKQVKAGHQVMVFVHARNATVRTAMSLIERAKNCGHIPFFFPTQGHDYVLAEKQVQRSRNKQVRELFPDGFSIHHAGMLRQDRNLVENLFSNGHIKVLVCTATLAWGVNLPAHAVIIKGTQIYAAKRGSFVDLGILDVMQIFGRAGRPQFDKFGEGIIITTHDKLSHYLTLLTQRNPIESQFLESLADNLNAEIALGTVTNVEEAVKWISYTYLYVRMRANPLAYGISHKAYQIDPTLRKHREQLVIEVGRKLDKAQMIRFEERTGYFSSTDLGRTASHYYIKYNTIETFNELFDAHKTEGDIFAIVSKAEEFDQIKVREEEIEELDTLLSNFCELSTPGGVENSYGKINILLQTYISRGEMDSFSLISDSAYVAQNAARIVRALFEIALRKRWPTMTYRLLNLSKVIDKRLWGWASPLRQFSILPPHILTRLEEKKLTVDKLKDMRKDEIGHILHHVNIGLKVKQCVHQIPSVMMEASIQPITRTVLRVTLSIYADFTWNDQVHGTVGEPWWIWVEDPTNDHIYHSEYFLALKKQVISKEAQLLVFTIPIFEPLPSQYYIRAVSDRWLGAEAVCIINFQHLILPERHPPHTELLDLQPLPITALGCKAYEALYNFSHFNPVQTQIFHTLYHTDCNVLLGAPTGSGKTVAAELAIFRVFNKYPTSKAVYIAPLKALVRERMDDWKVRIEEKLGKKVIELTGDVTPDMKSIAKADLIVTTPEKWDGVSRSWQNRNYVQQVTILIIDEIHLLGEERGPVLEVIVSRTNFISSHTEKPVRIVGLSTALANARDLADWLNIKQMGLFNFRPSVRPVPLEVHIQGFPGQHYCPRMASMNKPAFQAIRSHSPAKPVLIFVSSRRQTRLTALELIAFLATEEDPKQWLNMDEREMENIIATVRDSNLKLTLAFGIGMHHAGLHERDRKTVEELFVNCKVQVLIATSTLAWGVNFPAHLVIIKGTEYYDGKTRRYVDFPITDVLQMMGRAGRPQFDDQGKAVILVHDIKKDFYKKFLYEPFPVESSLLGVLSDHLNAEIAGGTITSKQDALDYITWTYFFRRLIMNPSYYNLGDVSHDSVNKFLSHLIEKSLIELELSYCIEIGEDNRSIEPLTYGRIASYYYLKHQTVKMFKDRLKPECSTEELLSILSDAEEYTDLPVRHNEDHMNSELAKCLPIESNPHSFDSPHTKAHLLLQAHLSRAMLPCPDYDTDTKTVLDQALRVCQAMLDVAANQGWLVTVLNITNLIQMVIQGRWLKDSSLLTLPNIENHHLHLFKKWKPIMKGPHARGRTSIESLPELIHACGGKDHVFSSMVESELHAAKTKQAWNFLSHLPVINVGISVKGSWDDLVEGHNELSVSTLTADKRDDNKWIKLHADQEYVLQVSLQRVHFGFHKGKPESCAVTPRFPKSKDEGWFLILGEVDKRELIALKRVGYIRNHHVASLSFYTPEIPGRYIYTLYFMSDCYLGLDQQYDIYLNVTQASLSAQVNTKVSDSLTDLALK
UniProt Q6IBS0, sequence (Q6IBS0 whole entry): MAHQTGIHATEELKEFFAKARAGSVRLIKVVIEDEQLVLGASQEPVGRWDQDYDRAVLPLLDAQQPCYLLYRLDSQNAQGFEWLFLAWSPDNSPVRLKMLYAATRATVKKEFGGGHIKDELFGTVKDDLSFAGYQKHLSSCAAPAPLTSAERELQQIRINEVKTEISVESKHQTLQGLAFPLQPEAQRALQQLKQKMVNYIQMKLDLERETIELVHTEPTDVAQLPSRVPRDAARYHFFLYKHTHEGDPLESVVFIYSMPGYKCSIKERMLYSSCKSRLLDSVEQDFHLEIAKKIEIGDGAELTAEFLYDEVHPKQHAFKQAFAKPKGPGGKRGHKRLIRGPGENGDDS

Regarding ASCC3 (UniProt Q8N3C0), the NP40-soluble protein abundance was determined as 1 ± 0.066 (concentration: 0.1mM); 1.09 ± 0.026 (concentration: 0.5mM); 1.06 ± 0.032 (concentration: 1mM); 1.16 ± 0.091 (concentration: 2mM); 1.32 ± 0.17 (concentration: 4mM); 1.38 ± 0.22 (concentration: 6mM). Further, the NP40-soluble protein abundance is, setting by setting: (concentration: 8mM) 1.53 ± 0.26; (concentration: 10mM) 1.73 ± 0.27.
As for NFXL1 (UniProt Q6ZNB6), the NP40-soluble protein abundance by setting is: (concentration: 0.1mM) 1.04 ± 0.079; (concentration: 0.5mM) 1.09 ± 0.1; (concentration: 1mM) 1.05 ± 0.091; (concentration: 2mM) 1.11 ± 0.067; (concentration: 4mM) 1.13 ± 0.12; (concentration: 6mM) 1.16 ± 0.13. The NP40-soluble protein abundance was found to be 1.12 ± 0.12 (concentration: 8mM) and 1.15 ± 0.11 (concentration: 10mM).
In the case of UniProt P55072, the NP40-soluble protein abundance is, setting by setting: (concentration: 0.1mM) 0.982 ± 0.03; (concentration: 0.5mM) 1.05 ± 0.064; (concentration: 1mM) 0.999 ± 0.073; (concentration: 2mM) 1.02 ± 0.12; (concentration: 4mM) 1.03 ± 0.11; (concentration: 6mM) 1.03 ± 0.14. The NP40-soluble protein abundance turned out to be 1 ± 0.1 (concentration: 8mM) and 1 ± 0.11 (concentration: 10mM).
TBL3 (UniProt Q12788): the NP40-soluble protein abundance reads like this: (concentration: 0.1mM) 1.18 ± 0.1; (concentration: 0.5mM) 1.16 ± 0.14; (concentration: 1mM) 1.11 ± 0.058; (concentration: 2mM) 1.36 ± 0.15; (concentration: 4mM) 1.59 ± 0.19; (concentration: 6mM) 1.65 ± 0.17. Further, the NP40-soluble protein abundance (concentration: 8mM) came to 1.72 ± 0.21 and the NP40-soluble protein abundance (concentration: 10mM) amounted to 1.7 ± 0.26.
With TWF2 (UniProt Q6IBS0), the NP40-soluble protein abundance is, setting by setting: (concentration: 0.1mM) 1.02 ± 0.035; (concentration: 0.5mM) 1.09 ± 0.049; (concentration: 1mM) 1.02 ± 0.017; (concentration: 2mM) 1.02 ± 0.055; (concentration: 4mM) 1.03 ± 0.08; (concentration: 6mM) 1.01 ± 0.013. The NP40-soluble protein abundance is 0.95 ± 0.032 (concentration: 8mM) and 0.951 ± 0.012 (concentration: 10mM).
